# In the supplement of paper PMC8728848:
# Only a selection was taken, and the strongest signals are over-represented in it overall.
# Legend:
# Assay in all cases: glycan array binding signal (z-score within array); higher = stronger binding
# Details in all cases: glycan notation: IUPAC condensed, linker removed
# [1] = target: Fuc(a1-2)Gal(b1-4)GlcNAc(b1-3)[Fuc(a1-3)[Gal(b1-4)]GlcNAc(b1-6)]Gal(b1-4)Glc
# How it was run: (§1)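 Columns mapping to the same glycan were averaged after glycan names were converted to IUPAC-condensed notation. The data come from 3228 arrays in the Consortium for Functional Glycomics database, limited to those with an available protein sequence. Binding is reported as a within-array Z-score averaged across arrays of one protein sequence and across linkers.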
# [2] = target: Fuc(a1-2)Gal(b1-4)[Fuc(a1-3)]GlcNAc(b1-2)[Fuc(a1-2)Gal(b1-4)[Fuc(a1-3)]GlcNAc(b1-4)]Man(a1-3)[Fuc(a1-2)Gal(b1-4)[Fuc(a1-3)]GlcNAc(b1-2)Man(a1-6)]Man(b1-4)GlcNAc(b1-4)GlcNAc
# How it was run: as §1
# [3] = target: Fuc(a1-2)[Gal(a1-3)]Gal(b1-4)GlcNAc(b1-3)[Fuc(a1-2)[Gal(a1-3)]Gal(b1-4)GlcNAc(b1-6)]GalNAc
# How it was run: as §1
# [4] = target: Fuc(a1-2)[Gal(a1-3)]Gal(b1-4)[Fuc(a1-3)]GlcNAc(b1-3)GalNAc
# How it was run: as §1
# [5] = target: Fuc(a1-2)[GalNAc(a1-3)]Gal(b1-3)GlcNAc(b1-6)GalNAc
# How it was run: as §1
# [6] = target: Fuc(a1-2)[GalNAc(a1-3)]Gal(b1-4)[Fuc(a1-3)]GlcNAc(b1-3)GalNAc
# How it was run: as §1
# [7] = target: Fuc(a1-3)[Gal(b1-4)]GlcNAc(b1-2)Man(a1-3)[Fuc(a1-3)[Gal(b1-4)]GlcNAc(b1-2)Man(a1-6)]Man(b1-4)GlcNAc(b1-4)[Fuc(a1-6)]GlcNAc
# How it was run: as §1
# [8] = target: Fuc(a1-3)[Gal(b1-4)]GlcNAc(b1-3)Gal(b1-4)[Fuc(a1-3)]GlcNAc
# How it was run: as §1
# [9] = target: Fuc(a1-3)[Gal(b1-4)]GlcNAc(b1-6)[Gal(b1-3)GlcNAc(b1-3)]Gal(b1-4)Glc
# How it was run: as §1
# [10] = target: Fuc(a1-3)[Gal3S(b1-4)]GlcNAc6S
# How it was run: as §1
# [11] = target: Fuc(a1-3)[GalNAc(b1-4)]GlcNAc6S
# How it was run: as §1
# [12] = target: Gal(a1-3)Gal(b1-3)GlcNAc(b1-2)Man(a1-3)[Gal(a1-3)Gal(b1-3)GlcNAc(b1-2)Man(a1-6)]Man(b1-4)GlcNAc(b1-4)GlcNAc
# How it was run: as §1
# [13] = target: Gal(a1-3)Gal(b1-3)[Fuc(a1-4)]GlcNAc(b1-2)Man(a1-3)[Gal(a1-3)Gal(b1-3)[Fuc(a1-4)]GlcNAc(b1-2)Man(a1-6)]Man(b1-4)GlcNAc(b1-4)GlcNAc
# How it was run: as §1
# [14] = target: Gal(a1-3)Gal(b1-4)GlcNAc
# How it was run: as §1
# [15] = target: Gal(a1-4)Gal(b1-4)GlcNAc(b1-2)Man(a1-3)[Gal(a1-4)Gal(b1-4)GlcNAc(b1-2)Man(a1-6)]Man(b1-4)GlcNAc(b1-4)GlcNAc
# How it was run: as §1
# [16] = target: Gal(b1-3)Gal(b1-4)GlcNAc
# How it was run: as §1
# [17] = target: Gal(b1-3)GalNAc
# How it was run: as §1
# [18] = target: Gal(b1-3)GlcNAc(b1-3)Gal(b1-4)Glc
# How it was run: as §1
# [19] = target: Gal(b1-3)GlcNAc(b1-3)Gal(b1-4)GlcNAc
# How it was run: as §1
# [20] = target: Gal(b1-3)[Fuc(a1-4)]GlcNAc(b1-2)Man
# How it was run: as §1
# [21] = target: Gal(b1-3)[Fuc(a1-4)]GlcNAc(b1-3)Gal(b1-3)[Fuc(a1-4)]GlcNAc
# How it was run: as §1
# [22] = target: Gal(b1-3)[Fuc(a1-4)]GlcNAc(b1-6)GalNAc
# How it was run: as §1
# [23] = target: Gal(b1-4)GlcNAc(b1-2)[Gal(b1-4)GlcNAc(b1-4)]Man(a1-3)[Gal(b1-4)GlcNAc(b1-2)Man(a1-6)]Man(b1-4)GlcNAc(b1-4)GlcNAc
# How it was run: as §1
# [24] = target: Gal(b1-4)GlcNAc(b1-2)[Gal(b1-4)GlcNAc(b1-6)]Man(a1-6)[GlcNAc(b1-4)][Gal(b1-4)GlcNAc(b1-2)Man(a1-3)]Man(b1-4)GlcNAc(b1-4)GlcNAc
# How it was run: as §1
# [25] = target: Gal(b1-4)GlcNAc(b1-3)Gal(b1-4)Glc
# How it was run: as §1
# [26] = target: Gal(b1-4)GlcNAc(b1-6)[Gal(b1-3)]GalNAc
# How it was run: as §1
# [27] = target: Gal3S(b1-3)GlcNAc
# How it was run: as §1
# [28] = target: Gal6S(b1-4)GlcNAc6S
# How it was run: as §1
# [29] = target: GalNAc(b1-4)GlcNAc(b1-2)Man(a1-3)[GalNAc(b1-4)GlcNAc(b1-2)Man(a1-6)]Man(b1-4)GlcNAc(b1-4)GlcNAc
# How it was run: as §1
# [30] = target: GlcA(b1-3)Gal
# How it was run: as §1
# [31] = target: GlcNAc(a1-3)Gal(b1-4)GlcNAc
# How it was run: as §1
# [32] = target: GlcNAc(b1-3)Gal(b1-4)GlcNAc(b1-3)Gal(b1-4)GlcNAc(b1-2)Man(a1-3)[GlcNAc(b1-3)Gal(b1-4)GlcNAc(b1-3)Gal(b1-4)GlcNAc(b1-2)Man(a1-6)]Man(b1-4)GlcNAc(b1-4)GlcNAc
# How it was run: as §1
# [33] = target: GlcNAc(b1-3)Gal(b1-4)GlcNAc(b1-3)Gal(b1-4)GlcNAc(b1-3)Gal(b1-4)GlcNAc(b1-3)Gal(b1-4)GlcNAc(b1-2)Man(a1-3)[GlcNAc(b1-3)Gal(b1-4)GlcNAc(b1-3)Gal(b1-4)GlcNAc(b1-3)Gal(b1-4)GlcNAc(b1-3)Gal(b1-4)GlcNAc(b1-2)Man(a1-6)]Man(b1-4)GlcNAc(b1-4)GlcNAc
# How it was run: as §1
# [34] = target: GlcNAc(b1-3)Gal(b1-4)GlcNAc(b1-3)GalNAc
# How it was run: as §1
# [35] = target: GlcNAc(b1-6)Gal(b1-4)GlcNAc
# How it was run: as §1
# [36] = target: Man(a1-3)[Man(a1-6)]Man
# How it was run: as §1
# [37] = target: Neu5Ac(a2-3)Gal(b1-3)GlcNAc(b1-2)Man
# How it was run: as §1
# [38] = target: Neu5Ac(a2-3)Gal(b1-3)[Fuc(a1-4)]GlcNAc(b1-3)Gal(b1-4)[Fuc(a1-3)]GlcNAc
# How it was run: as §1
# [39] = target: Neu5Ac(a2-3)Gal(b1-4)GlcNAc(b1-2)[Neu5Ac(a2-3)Gal(b1-4)GlcNAc(b1-4)]Man(a1-3)[GlcNAc(b1-4)][Neu5Ac(a2-3)Gal(b1-4)GlcNAc(b1-2)[Neu5Ac(a2-3)Gal(b1-4)GlcNAc(b1-6)]Man(a1-6)]Man(b1-4)GlcNAc(b1-4)GlcNAc
# How it was run: as §1
# [40] = target: Neu5Ac(a2-3)Gal(b1-4)GlcNAc(b1-2)[Neu5Ac(a2-3)Gal(b1-4)GlcNAc(b1-4)]Man(a1-3)[GlcNAc(b1-4)][Neu5Ac(a2-3)Gal(b1-4)GlcNAc(b1-4)Man(a1-6)]Man(b1-4)GlcNAc(b1-4)GlcNAc
# How it was run: as §1
# [41] = target: Neu5Ac(a2-6)Gal(b1-4)GlcNAc(b1-2)Man(a1-6)Man(b1-4)GlcNAc(b1-4)GlcNAc
# How it was run: as §1
# [42] = target: Neu5Ac(a2-6)Gal(b1-4)GlcNAc(b1-2)Man(a1-6)[Gal(b1-4)GlcNAc(b1-2)Man(a1-3)]Man(b1-4)GlcNAc(b1-4)GlcNAc
# How it was run: as §1
# [43] = target: Neu5Ac(a2-6)Gal(b1-4)GlcNAc(b1-3)GalNAc
# How it was run: as §1
# [44] = target: Neu5Ac(a2-8)Neu5Ac(a2-3)[GalNAc(b1-4)]Gal(b1-4)Glc
# How it was run: as §1
# [45] = target: Neu5Ac9Ac(a2-3)Gal(b1-3)GlcNAc
# How it was run: as §1
# [46] = target: Neu5Gc(a2-3)Gal(b1-3)[Fuc(a1-4)]GlcNAc
# How it was run: as §1
# [47] = target: Neu5Gc(a2-3)Gal(b1-4)[Fuc(a1-3)]GlcNAc
# How it was run: as §1
binder,measurement,setting,value
B936 (Bifidobacterium sp) (protein) MKNWKKAIALVASAAALVSVAACGPSNAGGSSDSGKKTVGFVAVGPEGGFRTANEKDIQKAFEDAGFDLTYSPTQNNDQQKQIQAFNKFVNDEVDAIILSSTEDSGWDDSLKKAAEAEIPVFTVDRNVDVKDAEAKKAIVAHIGPSNVWCGEQAAEFVNKNFPDGANGFILEGPAGLSVVKDRGTGWGNKVASNVKVLESQSANWSTDEAKTVTAGLLDKYKSDNPQFIFAQNDEMGLGAAQAVDAAGLKGKVKIITIDGTKNALQALVDGDLSYVIEYNPIFGKETAQAVKDYLDGKTVEKDIEIESKTFDAASAKEALDNNTRAY,glycan array binding signal (z-score),[1],-0.124
same,glycan array binding signal (z-score),[2],0.564
same,glycan array binding signal (z-score),[3],-0.277
same,glycan array binding signal (z-score),[4],-0.217
same,glycan array binding signal (z-score),[5],0.424
same,glycan array binding signal (z-score),[6],-0.006
same,glycan array binding signal (z-score),[7],0.198
same,glycan array binding signal (z-score),[8],-0.555
same,glycan array binding signal (z-score),[9],-0.786
same,glycan array binding signal (z-score),[10],0.399
same,glycan array binding signal (z-score),[11],-0.367
same,glycan array binding signal (z-score),[12],2.85
same,glycan array binding signal (z-score),[13],2.05
same,glycan array binding signal (z-score),[14],-0.375
same,glycan array binding signal (z-score),[15],2.19
same,glycan array binding signal (z-score),[16],11.1
same,glycan array binding signal (z-score),[17],4.57
same,glycan array binding signal (z-score),[18],1.71
same,glycan array binding signal (z-score),[19],4.33
same,glycan array binding signal (z-score),[20],1.8
same,glycan array binding signal (z-score),[21],-0.183
same,glycan array binding signal (z-score),[22],1.04
same,glycan array binding signal (z-score),[23],-0.689
same,glycan array binding signal (z-score),[24],-0.558
same,glycan array binding signal (z-score),[25],3.24
same,glycan array binding signal (z-score),[26],0.173
same,glycan array binding signal (z-score),[27],0.121
same,glycan array binding signal (z-score),[28],0.127
same,glycan array binding signal (z-score),[29],3.25
same,glycan array binding signal (z-score),[30],-0.516
same,glycan array binding signal (z-score),[31],0.799
same,glycan array binding signal (z-score),[32],0.824
same,glycan array binding signal (z-score),[33],-0.371
same,glycan array binding signal (z-score),[34],-0.806
same,glycan array binding signal (z-score),[35],-0.106
same,glycan array binding signal (z-score),[36],-0.318
same,glycan array binding signal (z-score),[37],0.307
same,glycan array binding signal (z-score),[38],0.193
same,glycan array binding signal (z-score),[39],-0.471
same,glycan array binding signal (z-score),[40],0.275
same,glycan array binding signal (z-score),[41],0.197
same,glycan array binding signal (z-score),[42],-0.37
same,glycan array binding signal (z-score),[43],2.06
same,glycan array binding signal (z-score),[44],-0.488
same,glycan array binding signal (z-score),[45],-0.521
same,glycan array binding signal (z-score),[46],0.081
same,glycan array binding signal (z-score),[47],-0.593
